Results reported in PubChem BioAssay (NCI).
The panel holds about 83,000 compounds, 20% with a hit somewhere; the sample as a whole holds those more often.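 Method: cells in 96-well plates; compound added at one concentration; 48 h incubation; percent growth measured; values under 10 scored active.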 Unmarked numbers belong to inactive results. Activity calls are given as the source filed them.

System: MCF7 breast
Test: NCI-60 one-dose screen, 48 h (100 = growth as untreated, 0 = no growth, -100 = all killed)
Conditions: 10 µM unless noted

Row | SMILES | growth
1 | O=C(Cn1c2ccccc2c2ccncc21)N/N=C/c1c[nH]c2ccccc12 | 37.8%
2 | Cc1ccc(-c2nc3c(N=Nc4ccc(S(N)(=O)=O)cc4)c(N)nn3c(N)c2C#N)cc1 | 28.3%
3 | O=C(Nc1ccccc1Cl)c1c[nH]c(=O)c(-c2ccc(N3CCCOC4(CC4)C3)cc2)c1 | 40%
4 | OC(COc1ccccc1Cl)CN1CCN(c2ccc(Cl)cc2)CC1 (centres undefined) | 90.2%
5 | Nc1nccc2c1ccn2-c1ccc(NC(=O)Nc2cccc(C(F)(F)F)c2)cc1 | 86.8%
6 | O=C(Nc1ccc(-n2ccc3c(NC(=O)c4ccccc4)nccc32)cc1)Nc1cccc(C(F)(F)F)c1 | 47.7%
7 | O=C1C(Cl)=C(Nc2ccccc2)C(=O)C(Cl)=C1Nc1ccccc1 | 105%
8 | CC(=O)Nc1ccc([I+]c2ccc([N+](=O)[O-])cc2)cc1 | 94.8%
9 | CCN1CCN(Cc2ccc(NC(=O)Nc3cccc(-n4ccc5c(NC(=O)c6ccccc6)nccc54)c3)cc2C(F)(F)F)CC1 | 31.4%
10 | O=C(Nc1cccc(-n2ccc3c(NC(=O)c4ccccc4)nccc32)c1)c1cccc(C(F)(F)F)c1 | 19%
11 | CC(=O)N[C@@H](CNC(=O)c1cc(NC(=O)c2cc(NC(=O)c3cc(NC(=O)c4nccn4C)cn3C)cn2C)cn1C)CC(=O)Nc1cn(C)c(C(=O)Nc2cc(C(=O)Nc3cc(C(=O)Nc4cc(C(=O)NCCCN(C)CCCNC(=O)c5cccc(C(=O)O)c5)n(C)c4)n(C)c3)n(C)c2)n1 | 77.8%
12 | CCOC(=O)c1cnc2c(OC)ccc(OC)c2c1Cl | 108%
13 | NS(=O)(=O)c1ccc(Nc2nc(O)c(/C=C3\C=Nc4ccccc43)s2)cc1 | 94.2%
14 | CNC(=O)NN | 98.1%
15 | Cc1cc(O[C@@H]2O[C@@H](C)[C@H](O)[C@@H](O)[C@H]2O)c2c3c(c(O[C@@H]4O[C@@H](C)[C@H](O)[C@@H](O)[C@H]4O)cc2c1)C(=O)c1c(O)cccc1C3=O | 81%
16 | Cc1cccc(Cc2cnc(NC(=O)CCc3ccc(C)o3)s2)c1 | 12.4%
17 | C=CC(=O)NC(=O)Nc1ccccc1Cl | 27.1%
18 | COc1cccc(-c2nc3sccn3c2-c2ccnc(NCCNC(=O)c3ccccc3)n2)c1 | 81.7%
19 | COc1ccc(-c2nn(-c3ccc(NC(=O)Nc4ccc(Cl)c(C(F)(F)F)c4)cc3)cc2-c2ccncc2)cc1Cl | 7.96% (active)

Row | SMILES | growth
20 | CC(C)CNCC(O)COc1ccc(C(C)(C)c2ccc(OCC(O)CNCC(C)C)cc2)cc1 (centres undefined) | 10.3%
21 | Cc1ccc2[nH]c3nc4cccnc4c(C)c3c2c1 | 1.4% (active)
22 | O=C(Nc1ccc(-n2ccc3c(NC(=O)c4ccccc4)nccc32)cc1)c1ccc(Cl)c(C(F)(F)F)c1 | -62.6% (active)
23 | COc1ccc(-c2nn(-c3ccc(NC(=O)Nc4ccc(Cl)c(Cl)c4)cc3)cc2-c2ccncc2)cc1Cl | 13.3%
24 | Nc1nccc2c1ccn2-c1cccc(NC(=O)c2ccc(N3CCOCC3)c(C(F)(F)F)c2)c1 | 16%
25 | Cc1cc[n+](CCCC[n+]2ccc(C)cc2)cc1 | 96.3%
26 | COC1=C(OC)C(=O)C=CC1=O | 94.3%
27 | Cc1ccccc1C[P+](c1ccccc1)(c1ccccc1)c1ccccc1 | 10.8%
28 | CC/C(=C(\CC)c1ccc(OCCN(CC)CC)cc1)c1ccc(OCCN(CC)CC)cc1 | 30.1%
29 | COc1cccc(-c2nc3sccn3c2-c2ccnc(NCCNC(=O)Nc3cccc(C(F)(F)F)c3)n2)c1 | 54.8%
30 | COc1ccc(-c2cnc(-c3ccc(F)cc3)[nH]2)cc1 | 26.3%
31 | O=C(Nc1ccc(-n2cc(-c3ccncc3)c(-c3ccc(O)c(Cl)c3)n2)cc1)c1ccc(Cl)c(C(F)(F)F)c1 | 20.9%
32 | O=C(Nc1ccc(-n2ccc3c(NC(=O)c4ccccc4)ncnc32)cc1)c1ccc(Cl)c(C(F)(F)F)c1 | 12.5%
33 | C=CC(=O)Nc1cccc(Nc2nc(Nc3ccc(OCCOC(F)F)cc3)ncc2F)c1 | 23.9%
34 | O=[N+]([O-])c1cccc(C(c2ccccc2)c2ccccc2)c1 | 106%
35 | O=C(NCCNc1nccc(-c2c(-c3cccc(O)c3)nc3sccn23)n1)Nc1cccc(C(F)(F)F)c1 | 55.6%
36 | O=C(Nc1cccc(-n2ccc3c(NC(=O)c4ccccc4)nccc32)c1)c1cc(N2CCOCC2)cc(C(F)(F)F)c1 | 21.3%
37 | O=C(Nc1ccc(-n2cc(-c3ccncc3)c(-c3ccc(O)c(Cl)c3)n2)cc1)c1cc(C(F)(F)F)cc(C(F)(F)F)c1 | 58%

System: HCT-116 colon
Test: as above
Conditions: 10 µM unless noted

Row | SMILES | growth
38 | O=C(Cn1c2ccccc2c2ccncc21)N/N=C/c1c[nH]c2ccccc12 | 4.33% (active)
39 | Cc1ccc(-c2nc3c(N=Nc4ccc(S(N)(=O)=O)cc4)c(N)nn3c(N)c2C#N)cc1 | 13.7%
40 | O=C(Nc1ccccc1Cl)c1c[nH]c(=O)c(-c2ccc(N3CCCOC4(CC4)C3)cc2)c1 | 42.4%
41 | OC(COc1ccccc1Cl)CN1CCN(c2ccc(Cl)cc2)CC1 (centres undefined) | 96.4%
42 | Nc1nccc2c1ccn2-c1ccc(NC(=O)Nc2cccc(C(F)(F)F)c2)cc1 | 76.8%
43 | O=C(Nc1ccc(-n2ccc3c(NC(=O)c4ccccc4)nccc32)cc1)Nc1cccc(C(F)(F)F)c1 | 4.34% (active)
44 | O=C1C(Cl)=C(Nc2ccccc2)C(=O)C(Cl)=C1Nc1ccccc1 | 112%
45 | CC(=O)Nc1ccc([I+]c2ccc([N+](=O)[O-])cc2)cc1 | 81%
46 | CCN1CCN(Cc2ccc(NC(=O)Nc3cccc(-n4ccc5c(NC(=O)c6ccccc6)nccc54)c3)cc2C(F)(F)F)CC1 | 75.8%
47 | O=C(Nc1cccc(-n2ccc3c(NC(=O)c4ccccc4)nccc32)c1)c1cccc(C(F)(F)F)c1 | 1.3% (active)
48 | CC(=O)N[C@@H](CNC(=O)c1cc(NC(=O)c2cc(NC(=O)c3cc(NC(=O)c4nccn4C)cn3C)cn2C)cn1C)CC(=O)Nc1cn(C)c(C(=O)Nc2cc(C(=O)Nc3cc(C(=O)Nc4cc(C(=O)NCCCN(C)CCCNC(=O)c5cccc(C(=O)O)c5)n(C)c4)n(C)c3)n(C)c2)n1 | 43.9%
49 | CCOC(=O)c1cnc2c(OC)ccc(OC)c2c1Cl | 108%
50 | NS(=O)(=O)c1ccc(Nc2nc(O)c(/C=C3\C=Nc4ccccc43)s2)cc1 | 92.7%
51 | CNC(=O)NN | 93.6%
52 | Cc1cc(O[C@@H]2O[C@@H](C)[C@H](O)[C@@H](O)[C@H]2O)c2c3c(c(O[C@@H]4O[C@@H](C)[C@H](O)[C@@H](O)[C@H]4O)cc2c1)C(=O)c1c(O)cccc1C3=O | 81%
53 | Cc1cccc(Cc2cnc(NC(=O)CCc3ccc(C)o3)s2)c1 | 11.5%
54 | C=CC(=O)NC(=O)Nc1ccccc1Cl | 55.5%
55 | COc1cccc(-c2nc3sccn3c2-c2ccnc(NCCNC(=O)c3ccccc3)n2)c1 | 81.8%
56 | COc1ccc(-c2nn(-c3ccc(NC(=O)Nc4ccc(Cl)c(C(F)(F)F)c4)cc3)cc2-c2ccncc2)cc1Cl | -7.68% (active)

Row | SMILES | growth
57 | CC(C)CNCC(O)COc1ccc(C(C)(C)c2ccc(OCC(O)CNCC(C)C)cc2)cc1 (centres undefined) | 0.347% (active)
58 | Cc1ccc2[nH]c3nc4cccnc4c(C)c3c2c1 | 91.9%
59 | O=C(Nc1ccc(-n2ccc3c(NC(=O)c4ccccc4)nccc32)cc1)c1ccc(Cl)c(C(F)(F)F)c1 | -92.4% (active)
60 | COc1ccc(-c2nn(-c3ccc(NC(=O)Nc4ccc(Cl)c(Cl)c4)cc3)cc2-c2ccncc2)cc1Cl | 0.339% (active)
61 | Nc1nccc2c1ccn2-c1cccc(NC(=O)c2ccc(N3CCOCC3)c(C(F)(F)F)c2)c1 | 7.23% (active)
62 | Cc1cc[n+](CCCC[n+]2ccc(C)cc2)cc1 | 100%
63 | COC1=C(OC)C(=O)C=CC1=O | 64.4%
64 | Cc1ccccc1C[P+](c1ccccc1)(c1ccccc1)c1ccccc1 | 15.7%
65 | CC/C(=C(\CC)c1ccc(OCCN(CC)CC)cc1)c1ccc(OCCN(CC)CC)cc1 | 16.7%
66 | COc1cccc(-c2nc3sccn3c2-c2ccnc(NCCNC(=O)Nc3cccc(C(F)(F)F)c3)n2)c1 | 44.6%
67 | COc1ccc(-c2cnc(-c3ccc(F)cc3)[nH]2)cc1 | -68.8% (active)
68 | O=C(Nc1ccc(-n2cc(-c3ccncc3)c(-c3ccc(O)c(Cl)c3)n2)cc1)c1ccc(Cl)c(C(F)(F)F)c1 | 9.26% (active)
69 | O=C(Nc1ccc(-n2ccc3c(NC(=O)c4ccccc4)ncnc32)cc1)c1ccc(Cl)c(C(F)(F)F)c1 | -32% (active)
70 | C=CC(=O)Nc1cccc(Nc2nc(Nc3ccc(OCCOC(F)F)cc3)ncc2F)c1 | 36%
71 | O=[N+]([O-])c1cccc(C(c2ccccc2)c2ccccc2)c1 | 65.6%
72 | O=C(NCCNc1nccc(-c2c(-c3cccc(O)c3)nc3sccn23)n1)Nc1cccc(C(F)(F)F)c1 | 56.8%
73 | O=C(Nc1cccc(-n2ccc3c(NC(=O)c4ccccc4)nccc32)c1)c1cc(N2CCOCC2)cc(C(F)(F)F)c1 | 1.44% (active)
74 | O=C(Nc1ccc(-n2cc(-c3ccncc3)c(-c3ccc(O)c(Cl)c3)n2)cc1)c1cc(C(F)(F)F)cc(C(F)(F)F)c1 | 40.3%
